Inhibition data for 25 molecules are collected here from PubChem BioAssay AID624330 (Southern Research Specialized Biocontainment Screening …, 2012).

SMILES strings stand for the structures. The campaign covered roughly 340,000 compounds. About 2,100 (0.62%) were called active.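 How the source made its calls: active means first-screen hits whose inhibition reached a set limit at any dose in the follow-up dose series; inconclusive means inhibition above the set first-screen limit but never retested; inactive means the rest.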 The list is a sample of the results. Potency and affinity values are given separately.

The target of the test is Rac GTPase-activating protein 1 (Homo sapiens) (UniProt Q9H0H5). Description: MgcRacGAP GTPase-activating activity inhibitors, confirmation, biochemical, ADP Hunter fluorescence, primary and confirmatory (AID 624330).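 Further: fluorescence reports GDP produced by GAP-driven GTP hydrolysis.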 The settings on record: MgcRacGAP-stimulated Rac1 GTP hydrolysis, at 30 µM, hits give high values, GST-tagged Rac1 F28L mutant substrate.
Rac GTPase-activating protein 1 (Homo sapiens), sequence (Q9H0H5 whole entry, looked up): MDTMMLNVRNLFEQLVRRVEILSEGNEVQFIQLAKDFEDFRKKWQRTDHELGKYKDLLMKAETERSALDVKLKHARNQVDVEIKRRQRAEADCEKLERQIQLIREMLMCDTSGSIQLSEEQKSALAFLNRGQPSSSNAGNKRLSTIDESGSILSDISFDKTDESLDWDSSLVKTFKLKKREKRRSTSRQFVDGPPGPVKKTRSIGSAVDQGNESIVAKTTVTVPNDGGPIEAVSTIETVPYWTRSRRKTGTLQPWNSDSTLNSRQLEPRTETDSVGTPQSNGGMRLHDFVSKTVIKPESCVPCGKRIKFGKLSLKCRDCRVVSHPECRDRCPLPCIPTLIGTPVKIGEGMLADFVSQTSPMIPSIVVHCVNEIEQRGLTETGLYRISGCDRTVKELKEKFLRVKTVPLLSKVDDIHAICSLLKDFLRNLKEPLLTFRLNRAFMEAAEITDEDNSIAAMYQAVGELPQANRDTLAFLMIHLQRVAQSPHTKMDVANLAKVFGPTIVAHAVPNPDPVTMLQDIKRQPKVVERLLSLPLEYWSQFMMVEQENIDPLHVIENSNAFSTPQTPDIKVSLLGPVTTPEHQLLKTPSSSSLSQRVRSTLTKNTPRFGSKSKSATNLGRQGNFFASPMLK
What is called inhibition is the relative decrease from the control value, in per cent. As for `COc1ccc(-c2nn(-c3ccccc3)cc2C(=O)NC2CCCCC2C)cc1` (stereo not given), the inhibition is 7.37% (inactive). Under `CCOCCCNC(=O)C1CCCN(S(=O)(=O)c2ccc(-n3cnnn3)cc2)C1` (stereo not given) stands 1.87% (inactive). Then `CCOC(=O)c1ccc(NC(=S)NCCCn2ccnc2)cc1`, with -38.2% (inactive); and `COc1ccc(CCN2CN(S(=O)(=O)c3ccccc3)c3nc4ccccc4nc32)cc1OC`, with 2.57% (inactive); and `CCOc1ccc(NC(=S)N(Cc2ccc(N(C)C)cc2)Cc2ccco2)cc1`, with 1.67% (inactive). For the molecule `O=C(O)C1CCCN1S(=O)(=O)c1ccc2ccccc2c1` (stereo not given), the inhibition is -1.39% (inactive).

As to `COC(=O)c1cccc(NS(=O)(=O)c2ccc(OC)c(OC)c2)c1C`, the inhibition was 4.85% (inactive). Then `O=C(CCCc1cccs1)Nc1nc(-c2ccc(F)cc2)cs1`, with 9.23% (inactive). Consider `O=C(c1cccs1)N1CCN(c2ncc(C(F)(F)F)cc2Cl)CC1`, for which the inhibition was 8.94% (inactive). Under `O=C(Cc1ccc(Cl)cc1)Nc1ccc2c(c1)C(=O)NC2=O` stands 10.3% (inactive); under `COc1ccc(-c2c(-c3ccsc3)oc(=O)c3cc(OC)c(OC)cc23)cc1`, 3.56% (inactive); under `COc1ccc(/C=C/c2ccc3cccc(O)c3n2)cc1Br`, 5.56% (inactive). On to `COc1ccc(/C=N/Nc2nc3ccccc3c(=O)n2-c2ccccc2)cc1OC`, for which the inhibition was 8.28% (inactive). Under `O=C(O)c1ccc(-n2c(/C=C/c3ccccc3)nc3ccccc3c2=O)cc1` stands -4% (inactive); under `O=C(O)c1cccc(-n2c(/C=C/c3ccccc3)nc3ccccc3c2=O)c1`, -7.35% (inactive).

Consider `COc1cc(/C=C/c2ccc3cccc(O)c3n2)cc(OC)c1OC`, for which the inhibition is 3.89% (inactive). Then `CCOc1cc(/C=C/c2nc3ccccc3c(=O)[nH]2)ccc1O`, with 11.1% (inactive); and `Cc1cc(C)cc(Nc2c3c(nc4ncnn24)CCC3)c1`, with 8.12% (inactive). Under `CCC1=C(OC(=O)N(CC)CC)N2C(=O)OC(=NCCOC)[C@]2(Cc2ccccc2)[C@H]2C1=CC[C@H]1C(=O)N(CC(=O)OC)C(=O)[C@H]12` stands 11.9% (inactive); under `CN(C(=O)c1cccc(NC(=O)Cc2ccc(NC(=O)C3CCN(C(=O)C4CC4)CC3)cc2)c1)C1CCC1`, 6.53% (inactive). Then `O=C(NCc1cccnc1)C1CC(c2cccc(Br)c2)=NO1` (stereo not given), with 0.07% (inactive); and `CC(C(=O)NCc1ccc(F)cc1)c1ccc([N+](=O)[O-])cc1` (stereo not given), with 8.32% (inactive); and `CN1CCN(S(=O)(=O)c2ccc(Oc3ccc(F)cc3Br)nc2)CC1`, with 6.58% (inactive). For the molecule `CCC1CCCCN1C(=S)NC(=O)c1cc(Br)ccc1Cl` (stereo not given), the inhibition is 4.56% (inactive). For the molecule `CCc1nnc(NC(=O)Cn2nnc(-c3ccccc3F)n2)s1`, the inhibition was 5.2% (inactive).
